# Laboratory results taken from PMC8384837, “Expanding the binding specificity for RNA recognition by a PUF domain”.
# What was measured:
# Assay in all cases: yeast three-hybrid, YBZ-1, SC-Leu-His + 0.5 mM 3-AT, 4 days
# Conditions in all cases: tags: N-Gal4 AD-HA kept; label: inside an RPR1-promoter hybrid RNA with tandem MS2 sites; ssRNA
# PUM1 PUF domain R5-THV = PUM1 PUF domain R5-THV (Homo sapiens, UniProt Q14671 828-1176, C1007T;R1008H;Q1011V)
# Method in brief: (§1)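 The interaction score is the log change in variant frequency from input to selection. Scores were computed in log2 with a pseudocount of 1 for absent variants, using Illumina sequencing of PCR-amplified repeat regions. The input came from four days on SC-Leu and the selection from four days on SC-Leu-His + 0.5 mM 3-AT. The cells were strain YBZ-1 (LexA–MS2 coat fusion, HIS3 reporter) co-expressing Pumilio-1 PUF domain libraries and matching RNA elements from a centromeric plasmid.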
# PUM1 PUF domain R5-GRF = PUM1 PUF domain R5-GRF (Homo sapiens, UniProt Q14671 828-1176, C1007G;Q1011F)
# PUM1 PUF domain R5-GRF, sequence (Q14671 828-1176 C1007G/Q1011F): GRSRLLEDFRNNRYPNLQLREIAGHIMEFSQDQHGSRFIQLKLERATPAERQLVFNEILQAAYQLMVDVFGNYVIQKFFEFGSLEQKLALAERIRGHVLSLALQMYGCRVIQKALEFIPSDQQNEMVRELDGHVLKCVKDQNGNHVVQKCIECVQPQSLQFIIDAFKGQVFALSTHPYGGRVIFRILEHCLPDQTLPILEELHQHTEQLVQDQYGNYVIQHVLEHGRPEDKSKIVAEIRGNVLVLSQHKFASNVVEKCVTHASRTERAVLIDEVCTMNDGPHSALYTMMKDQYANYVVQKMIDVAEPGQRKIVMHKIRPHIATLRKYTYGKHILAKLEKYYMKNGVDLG
# Method in brief: as §1
# PUM1 PUF domain R5-TRH = PUM1 PUF domain R5-TRH (Homo sapiens, UniProt Q14671 828-1176, C1007T;Q1011H)
# PUM1 PUF domain R5-TRH, sequence (Q14671 828-1176 C1007T/Q1011H): as the sequence (Q14671 828-1176 C1007G/Q1011F) above, with G180T, F184H counted along it
# Method in brief: as §1
# PUM1 PUF domain R8-GHK = PUM1 PUF domain R8-GHK (Homo sapiens, UniProt Q14671 828-1176, N1122G;Y1123H;Q1126K)
# PUM1 PUF domain R8-GHK, sequence (Q14671 828-1176 N1122G/Y1123H/Q1126K): as the sequence (Q14671 828-1176 C1007G/Q1011F) above, with G180C, F184Q, N295G, Y296H, Q299K counted along it
# Method in brief: as §1
# PUM1 PUF domain R8-RWS = PUM1 PUF domain R8-RWS (Homo sapiens, UniProt Q14671 828-1176, N1122R;Y1123W;Q1126S)
# PUM1 PUF domain R8-RWS, sequence (Q14671 828-1176 N1122R/Y1123W/Q1126S): as the sequence (Q14671 828-1176 C1007G/Q1011F) above, with G180C, F184Q, N295R, Y296W, Q299S counted along it
# Method in brief: as §1
# PUM1 PUF domain R8-KFN = PUM1 PUF domain R8-KFN (Homo sapiens, UniProt Q14671 828-1176, N1122K;Y1123F;Q1126N)
# PUM1 PUF domain R8-KFN, sequence (Q14671 828-1176 N1122K/Y1123F/Q1126N): as the sequence (Q14671 828-1176 C1007G/Q1011F) above, with G180C, F184Q, N295K, Y296F, Q299N counted along it
# Method in brief: as §1
# PUM1 PUF domain R8-RFF = PUM1 PUF domain R8-RFF (Homo sapiens, UniProt Q14671 828-1176, N1122R;Y1123F;Q1126F)
# PUM1 PUF domain R8-RFF, sequence (Q14671 828-1176 N1122R/Y1123F/Q1126F): as the sequence (Q14671 828-1176 C1007G/Q1011F) above, with G180C, F184Q, N295R, Y296F, Q299F counted along it
# Method in brief: as §1
# PUM1 PUF domain R8-KKG = PUM1 PUF domain R8-KKG (Homo sapiens, UniProt Q14671 828-1176, N1122K;Y1123K;Q1126G)
# PUM1 PUF domain R8-KKG, sequence (Q14671 828-1176 N1122K/Y1123K/Q1126G): as the sequence (Q14671 828-1176 C1007G/Q1011F) above, with G180C, F184Q, N295K, Y296K, Q299G counted along it
# Method in brief: as §1
# PUM1 PUF domain R3-THF = PUM1 PUF domain R3-THF (Homo sapiens, UniProt Q14671 828-1176, C935T;R936H;Q939F)
# PUM1 PUF domain R3-THF, sequence (Q14671 828-1176 C935T/R936H/Q939F): as the sequence (Q14671 828-1176 C1007G/Q1011F) above, with C108T, R109H, Q112F, G180C, F184Q counted along it
# Method in brief: as §1
# PUM1 PUF domain R5-DFD = PUM1 PUF domain R5-DFD (Homo sapiens, UniProt Q14671 828-1176, C1007D;R1008F;Q1011D)
# PUM1 PUF domain R5-DFD, sequence (Q14671 828-1176 C1007D/R1008F/Q1011D): as the sequence (Q14671 828-1176 C1007G/Q1011F) above, with G180D, R181F, F184D counted along it
# Method in brief: as §1
# PUM1 PUF domain R5-GHG = PUM1 PUF domain R5-GHG (Homo sapiens, UniProt Q14671 828-1176, C1007G;R1008H;Q1011G)
# PUM1 PUF domain R5-GHG, sequence (Q14671 828-1176 C1007G/R1008H/Q1011G): as the sequence (Q14671 828-1176 C1007G/Q1011F) above, with R181H, F184G counted along it
# Method in brief: as §1
# PUM1 PUF domain R5-RQH = PUM1 PUF domain R5-RQH (Homo sapiens, UniProt Q14671 828-1176, C1007R;R1008Q;Q1011H)
# PUM1 PUF domain R5-RQH, sequence (Q14671 828-1176 C1007R/R1008Q/Q1011H): as the sequence (Q14671 828-1176 C1007G/Q1011F) above, with G180R, R181Q, F184H counted along it
# Method in brief: as §1
# PUM1 PUF domain R3-FRL = PUM1 PUF domain R3-FRL (Homo sapiens, UniProt Q14671 828-1176, C935F;Q939L)
# PUM1 PUF domain R3-FRL, sequence (Q14671 828-1176 C935F/Q939L): as the sequence (Q14671 828-1176 C1007G/Q1011F) above, with C108F, Q112L, G180C, F184Q counted along it
# Method in brief: as §1
# PUM1 PUF domain R7-RPE = PUM1 PUF domain R7-RPE (Homo sapiens, UniProt Q14671 828-1176, S1079R;N1080P)
# PUM1 PUF domain R7-RPE, sequence (Q14671 828-1176 S1079R/N1080P): as the sequence (Q14671 828-1176 C1007G/Q1011F) above, with G180C, F184Q, S252R, N253P counted along it
# Method in brief: as §1
# PUM1 PUF domain R3-APK = PUM1 PUF domain R3-APK (Homo sapiens, UniProt Q14671 828-1176, C935A;R936P;Q939K)
# PUM1 PUF domain R3-APK, sequence (Q14671 828-1176 C935A/R936P/Q939K): as the sequence (Q14671 828-1176 C1007G/Q1011F) above, with C108A, R109P, Q112K, G180C, F184Q counted along it
# Method in brief: as §1
# PUM1 PUF domain R5-THV, sequence (Q14671 828-1176 C1007T/R1008H/Q1011V): as the sequence (Q14671 828-1176 C1007G/Q1011F) above, with G180T, R181H, F184V counted along it
sequence,measurement,setting,value
GGCUAGAACUAGUGGAUCCCCCGGCGCCCGGCGGCUCGAGCCCGGGUAAGUGUUAAUAGUCUGCAUGCCGCCGGGCGCCAUGCCUGCAGGUCGACUCUAGAAAACAUG,binding signal,PUM1 PUF domain R5-THV,3.33 log2 enrichment (interaction score)
same,binding signal,PUM1 PUF domain R5-GRF,3.3 log2 enrichment (interaction score)
same,binding signal,PUM1 PUF domain R5-TRH,4.41 log2 enrichment (interaction score)
GGCUAGAACUAGUGGAUCCCCCGGCGCCCGGCGGCUCGAGCCCGGGUAAGCGUAAAUAGUCUGCAUGCCGCCGGGCGCCAUGCCUGCAGGUCGACUCUAGAAAACAUG,binding signal,PUM1 PUF domain R8-GHK,2.58 log2 enrichment (interaction score)
same,binding signal,PUM1 PUF domain R8-RWS,5.59 log2 enrichment (interaction score)
same,binding signal,PUM1 PUF domain R8-KFN,2.26 log2 enrichment (interaction score)
same,binding signal,PUM1 PUF domain R8-RFF,5.12 log2 enrichment (interaction score)
same,binding signal,PUM1 PUF domain R8-KKG,2.43 log2 enrichment (interaction score)
GGCUAGAACUAGUGGAUCCCCCGGCGCCCGGCGGCUCGAGCCCGGGUAAGUGUAAAUAGUCUGCAUGCCGCCGGGCGCCAUGCCUGCAGGUCGACUCUAGAAAACAUG,binding signal,PUM1 PUF domain R8-RWS,4.8 log2 enrichment (interaction score)
same,binding signal,PUM1 PUF domain R3-THF,3.81 log2 enrichment (interaction score)
same,binding signal,PUM1 PUF domain R5-GRF,1.75 log2 enrichment (interaction score)
same,binding signal,PUM1 PUF domain R5-DFD,3.03 log2 enrichment (interaction score)
same,binding signal,PUM1 PUF domain R8-KFN,2.9 log2 enrichment (interaction score)
same,binding signal,PUM1 PUF domain R5-TRH,5.68 log2 enrichment (interaction score)
same,binding signal,PUM1 PUF domain R5-GHG,3.84 log2 enrichment (interaction score)
GGCUAGAACUAGUGGAUCCCCCGGCGCCCGGCGGCUCGAGCCCGGGUAAGUGUCAAUAGUCUGCAUGCCGCCGGGCGCCAUGCCUGCAGGUCGACUCUAGAAAACAUG,binding signal,PUM1 PUF domain R5-RQH,3.64 log2 enrichment (interaction score)
same,binding signal,PUM1 PUF domain R5-DFD,2.82 log2 enrichment (interaction score)
same,binding signal,PUM1 PUF domain R5-GHG,2.77 log2 enrichment (interaction score)
GGCUAGAACUAGUGGAUCCCCCGGCGCCCGGCGGCUCGAGCCCGGGUAAGUGUAAGUAGUCUGCAUGCCGCCGGGCGCCAUGCCUGCAGGUCGACUCUAGAAAACAUG,binding signal,PUM1 PUF domain R3-FRL,4.24 log2 enrichment (interaction score)
GGCUAGAACUAGUGGAUCCCCCGGCGCCCGGCGGCUCGAGCCCGGGUAAGUUUAAAUAGUCUGCAUGCCGCCGGGCGCCAUGCCUGCAGGUCGACUCUAGAAAACAUG,binding signal,PUM1 PUF domain R7-RPE,3.87 log2 enrichment (interaction score)
GGCUAGAACUAGUGGAUCCCCCGGCGCCCGGCGGCUCGAGCCCGGGUAAGUGUAAUUAGUCUGCAUGCCGCCGGGCGCCAUGCCUGCAGGUCGACUCUAGAAAACAUG,binding signal,PUM1 PUF domain R3-APK,4.11 log2 enrichment (interaction score)
